Compound activity as filed in PubChem.
GCN5L2 inh: blocks human GCN5L2 histone acetyltransferase | AID 504327 | GCN5L2 HAT assay, ThioGlo1 CoA-SH fluorescence | 390,000 tested, 0.21% active | Q92830 | Potency, µM (highest dose often 58.9 µM), for inactives: at the highest dose activity change, negative = inhibition, most hits filed as inhibitors
Target sequence (Q92830 whole entry, looked up): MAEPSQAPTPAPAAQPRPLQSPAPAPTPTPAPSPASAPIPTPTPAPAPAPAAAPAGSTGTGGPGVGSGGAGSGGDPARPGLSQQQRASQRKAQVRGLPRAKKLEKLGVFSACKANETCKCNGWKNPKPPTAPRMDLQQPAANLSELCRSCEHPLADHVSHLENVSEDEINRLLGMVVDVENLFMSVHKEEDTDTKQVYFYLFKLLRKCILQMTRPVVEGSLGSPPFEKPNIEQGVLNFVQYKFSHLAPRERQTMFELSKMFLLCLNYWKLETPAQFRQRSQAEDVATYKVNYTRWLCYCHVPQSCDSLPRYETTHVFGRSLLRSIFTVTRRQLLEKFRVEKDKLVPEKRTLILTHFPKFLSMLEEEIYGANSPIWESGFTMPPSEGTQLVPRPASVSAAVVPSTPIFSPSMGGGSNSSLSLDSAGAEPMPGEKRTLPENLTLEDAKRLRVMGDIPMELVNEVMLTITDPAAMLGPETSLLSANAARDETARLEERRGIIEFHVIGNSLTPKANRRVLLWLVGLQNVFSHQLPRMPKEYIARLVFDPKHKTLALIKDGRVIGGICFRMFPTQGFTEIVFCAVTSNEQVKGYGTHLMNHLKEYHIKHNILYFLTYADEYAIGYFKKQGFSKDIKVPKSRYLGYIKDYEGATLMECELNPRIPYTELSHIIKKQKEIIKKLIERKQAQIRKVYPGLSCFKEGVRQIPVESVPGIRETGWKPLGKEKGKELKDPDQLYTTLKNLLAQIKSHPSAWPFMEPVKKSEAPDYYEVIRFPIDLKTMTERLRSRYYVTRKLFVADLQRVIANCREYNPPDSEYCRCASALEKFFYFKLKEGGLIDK
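Fluorescence readout, Ex340nm/Em540nm: ThioGlo1 (50uM final) reacts with free CoA thiol released as 20nM GCN5L2 acetylates H3(1-25) peptide (75uM) using acetyl-CoA (70uM). Compound and enzyme sat 15 min beforehand; 20 min room-temperature reaction.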
TDP1 block: TDP1 (human) enzyme inhibition. Q9NUW8. Potency, µM (highest dose often 130 µM), for the others: at the top dose activity change, negative = inhibition, most hits filed as inhibitors. AID 485290. recombinant TDP1, AlphaScreen DNA substrate cleavage. 350,000 tested, 0.28% active; further: nearly all actives have a fitted effect of over 40% in size
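Enzyme-compound mixtures sat 15 min at room temperature, followed by a 5 min reaction with 15 nM final substrate and 10 min with AlphaScreen beads. Recombinant human Tdp1 was used at 1 nM final.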
VDR inhibitor: inhibitors of human vitamin D receptor | P11473 | VDR-SRC2-3 peptide fluorescence polarization, 2 h | Potency, µM, inactives show max response, negative = inhibition, hits mostly inhibitors | 400,000 tested, 0.93% active
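Inhibition of the VDR/SRC2-3 peptide interaction is quantified by fluorescence polarization. Compounds (23 nl, pintool) incubate with the reagents for 2 hours at ambient room temperature.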
PLK1 PBD block: inhibitors of human PLK1 polo-box domain binding; Plk1 PBD binding of FITC phosphopeptide, fluorescence polarization; Potency, µM, for the others: max response, negative = inhibition, usual class: inhibitors; 360,000 tested, 2.8% active; AID 720504; further: series mostly up to about 57 µM; nearly all actives have a fitted effect of over 65% in size
TDP1 cell noCPT: qHTS for Inhibitors of human tyrosyl-DNA phosphodiesterase 1 (TDP1): qHTS in cells in absence of CPT | DT40 Tdp1-/- hTDP1 cells, no CPT, ATP luminescence, 48 h | 420,000 tested, 15% active | Potency, µM (top dose mostly 46.2 µM), for the others: top-dose activity change, negative = growth inhibition, actives largely listed as inhibitors; further: nearly all actives have a fitted effect of over 55% in size
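Readout: luminescence from CellTiter-Glo after 30 min in the dark at RT. Cells: DT40 Tdp1-/- with stable hTDP1, 400/well. Exposure: compounds alone, ≥48 hr, 37 °C.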
DT40 TDP1 CPT: DT40-hTDP1 cell growth loss with CPT | AID 686979 | chicken DT40 Tdp1-/-;hTDP1 cells + 20 nM CPT, ATP luminescence, 48 h | 420,000 tested, 12% active | Potency, µM (series often up to 46.2 µM), without a hit: at the highest dose activity change, negative = growth inhibition, most hits filed as inhibitors; further: nearly all actives have a fitted effect of over 55% in size
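Chicken DT40 Tdp1-/- cells complemented with human TDP1, 400 cells/well, exposed to compounds plus 20 nM camptothecin for at least 48 h at 37 C; viability read as ATP content by CellTiter-Glo luminescence.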
* hit, by the source's call; ? = inconclusive; · = not tested or not shown; [ ] = remark or other dose. Shown are actives, neighbours in structure and some others; about 18% of the full set was active somewhere. The call rests on the fitted dose curve; in most records, active means well fitted curve in the direction sought with a large enough effect; inconclusive means small, poorly fitted or top-dose-only effect, or another doubt; inactive means no such curve, though single readings can be large; an effect the other way counts as inactive or inconclusive. On the % scale 0 is the no-effect control and ±100 the full control effect; potency means the concentration at half of the fitted maximal effect.

SMILES | GCN5L2 inh | TDP1 block | VDR inhibitor | PLK1 PBD block | TDP1 cell noCPT | DT40 TDP1 CPT
Cc1cc(S(=O)(=O)NCc2ccncc2)c(C)cc1Br | -18% | 2% | -1% | -6% | 5.8µM* | 8.2µM*
Cc1noc(C)c1-c1ccc2ncnc(NCc3ccc(C(F)(F)F)cc3)c2c1 | · | 6% | · | · | · | ·
COCCNC(=O)c1ccc(-c2nc(CS(=O)(=O)c3ccccc3)c(C)o2)cc1 | 0% | 0% | 15% | · | -24% | -13%
CC1(C)CC(=O)C(N=Nc2cccc([N+](=O)[O-])c2)=C(O)C1 | -3% | · | -4% | -10% | -29% | -3%
CCNC(=O)/C(C#N)=C/c1c(N2CCN(c3ccccc3)CC2)nc2c(C)cccn2c1=O | 0% | · | -13% | -21% | ? | ?
C=C1C(c2ccc(C)cc2)=CCc2cc(C)cc(C)c21 | -9% | 11% | 4% | · | · | ·
Cc1ccc2cc(CN(CCN(C)C)C(=O)Nc3ccc(Cl)cc3)c(=O)[nH]c2c1 | -7% | 0% | -7% | -4% | 16µM* | ?
OC(COCc1cccs1)CN1CCN(c2cccc(C(F)(F)F)c2)CC1 (configuration not stated) | 16% | 0% | 6% | 3% | 21µM* | 18µM*
OC(c1cccc(F)c1)c1ncc(-c2ccc(C(F)(F)F)cc2)[nH]1 (configuration not stated) | · | · | · | -2% | 16µM* | ?
Cc1ccc(NC(=O)C(c2ccccc2)N2Cc3ccccc3C2=O)cc1Cl (configuration not stated) | -8% | 5% | 13% | · | -14% | ?
CCOC(OCC)P(=O)(O)CCCNCc1ccc(Cl)c(Cl)c1 | -7% | 11% | -12% | · | ? | -1%
Cc1nn(C)cc1CN1CCCC(C(=O)c2ccc(-c3ccccc3)cc2)C1 (configuration not stated) | -1% | 0% | 1% | -8% | 21µM* | ?
Cc1ccc(S(=O)(=O)N2CCN(C(=O)COC(=O)CNC(=O)c3ccc(Cl)cc3Cl)CC2)cc1 | -9% | -16%[0.505 µM] | 5% | -3% | -26% | 10%
N#Cc1cccc(-c2nc(NCc3ccccc3)c3ccccc3n2)c1 | ? | · | 45µM* | · | ? | ?
Cc1cccc(NC(=O)CSc2nc3c(oc4ccccc43)c(=O)n2Cc2ccco2)c1 | 3% | -5% | -13% | · | 16µM* | 23µM*
CC(C)CNc1nc2c(c(=O)n(C)c(=O)n2C)n1Cc1cccc(Br)c1 | 0% | 0% | -3% | -11% | 23µM* | 21µM*
CCN(CC)CCCN(C(=O)c1cccs1)c1nc(-c2ccc(OC)cc2)cs1 | -3% | 4% | 8% | -4% | 21µM* | 18µM*
CCOC(=O)c1[nH]c2c(c1Cc1ccccc1)C(=O)CC(c1ccccc1)C2 (configuration not stated) | -13% | -2%[12.3 µM] | -11% | · | 21µM* | 18µM*
CC(=O)CSc1nc2ccccc2s1 | 25% | 2% | 10% | 27µM* | -28% | -28%
Cc1ccccc1NC(=O)N1CCCC(c2nc(-c3ccc(F)cc3)no2)C1 (configuration not stated) | -4% | -1% | 4% | -8% | -20% | ?
COCc1ccc(CN2CCOc3c(O)cc(-c4cc(C)c5ccc(F)cc5n4)cc3C2)o1 | · | · | · | · | ? | -1%[9.04 µM]
COc1cccc(-c2ccc(O)c(CNCc3cccc4ccccc34)c2)n1 | · | · | · | · | -19% | -6%
c1ccc2c(N3CCOCC3)nc(-c3ccoc3)nc2c1 | -13% | · | ? | · | -16% | ?
Cc1ccc(N(Cc2cccs2)C(=O)c2ccc(OC(C)C)cc2)cc1 | -16% | -10% | 2% | · | ? | 21µM*
O=CNc1cc(-c2cccc(O)c2)cn2c(-c3ccc(F)cc3)cnc12 | · | · | · | -18% | 21µM* | 18µM*
SMILES | GCN5L2 inh | TDP1 block | VDR inhibitor | PLK1 PBD block | TDP1 cell noCPT | DT40 TDP1 CPT
OC[C@@H]1CN(Cc2ccccc2)C[C@H](n2cnc3c(NCc4ccco4)ncnc32)O1 | · | · | · | -14% | -6% | -18%
CCCCOCCCNC(=O)C[C@@H]1C[C@@]2(C(=O)OC)CCCCC=C2N(Cc2ccc(Cl)cc2Cl)C1=O | · | · | · | 4% | ? | ?
O=C(c1ccco1)N1CCN(c2nc3c(Cl)cccc3s2)CC1 | -3% | 5% | 2% | · | -29% | -28%
CCn1nnc2cc(C(=O)Nc3cc(Cl)ccc3C)ccc21 | 1% | 0% | -7% | -9% | ? | -13%
O=C(CSc1nnc2c(n1)[nH]c1ccccc12)Nc1ccc2c(c1)OCO2 | -4% | 5% | -8% | 27µM* | ? | -13%
O=C(c1ccc(Cl)c(S(=O)(=O)N2CCCCC2)c1)N1CCCCC1 | 1% | 1%[56.1 µM] | -87% | -5% | -26% | ?
Cc1cc(=O)oc2cc(NC(=O)Cc3ccccc3)ccc12 | 3% | -17%[0.0935 µM] | 21% | -8% | -20% | 9%
Cc1cccc(NC(=O)N2CC=C(c3c[nH]c4ccccc34)CC2)c1C | -2% | 3% | 6% | · | 23µM* | 16µM*
COc1ccc(Nc2nc(N3CCCC3)c3ccccc3n2)cc1 | 3% | 11% | -2% | 1% | 3.3µM* | 2.6µM*
CCOc1ccc(C(=O)n2cc(C(=O)OC)c3ccccc32)cc1 | -10% | 4% | -10% | -1% | 13µM* | ?
COc1cc(CN2CCCN(C)CC2)cc([N+](=O)[O-])c1O | -7% | · | ? | ? | -8% | 15%
COc1ccc(S(=O)(=O)NCCc2sc(-c3ccccc3)nc2C)cc1OC | -3% | -1% | 4% | · | · | ·
CCCCN1C(=O)C(CC(=O)NCCc2ccccn2)CC(C(=O)N2CCCCCC2)=C1C (configuration not stated) | · | · | · | · | 8% | -4%
CCOCC(=O)Nc1nc2ccc(OC)cc2s1 | -4% | 6% | 21% | -8% | ? | ?
COc1ccc(/C=C/c2ccc3ccccc3[n+]2C)c(OC)c1OC | · | · | · | · | 1.1µM* | 1.4µM*
